Screening data as filed in PubChem.
NADH coupling: inhibitors of enzymes used to reach an NAD/NADH endpoint; 0.02% of 65,000 active; coupled PK/LDH NADH assays, four targets; AID 774; IC50, µM (titrated, usually from 10 µM), for the others: at the highest dose inhibition;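 active = single-dose screening hits from any of four coupled enzyme assays that gave an IC50 when retested across doses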;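 note: the DPM-DC format reads NADH fluorescence rather than 340 nm absorbance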
Spn DPM-DC inh: S. pneumoniae DPM-DC inhibition | purified DPM-DC, PK/LDH coupled NADH fluorescence | calls only at 10 µM | 0.49% of 65,000 active | AID 556;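 active = the 320 compounds with the highest percent inhibition in the single-dose primary screen, excluding strongly autofluorescent ones, cut at about 32% in these data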;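 note: kinetic rate of NADH fluorescence loss reporting ADP formed by the decarboxylase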
Abs 340nm: compound absorbs light at 340 nm | compound absorbance at 340 nm, fold over control | fold change at 10 µM | AID 708 | 65,000 tested, under 10 active;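 active = at 10 µM dose, initial 340 nm absorbance at least 2 fold that of control wells; inactive = change under 2 fold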;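 note: initial absorbance extrapolated from kinetic A340 decline of NADH oxidation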
Autofluor 339: intrinsic fluorescence of library compounds, ex339/em460 – biochemical, MLSMR library, data from DPM-DC assay, artefact control, profiling panel; 5.5% of 65,000 active; AID 709; compound autofluorescence, ex339/em460 nm, NADH buffer; active compounds read high; 1 = no-compound wells, NADH background; fluorescence fold increase at 10 µM;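 active = at 10 µM, mean starting fluorescence two-fold or more over control wells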;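 note: signal is the first read of a kinetic run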
PMK inhibit: S. pneumoniae PMK inhibition; inhibition, % at 10 µM; purified PMK, PK/LDH-coupled NADH absorbance 340 nm; 0.49% of 65,000 active;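 active = top-ranked compounds by inhibition in the single 10 µM screen, taking a fixed number of the strongest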;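 note: 0% = full reaction with DMSO carrier and 100% = background rate without enzyme reaction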
MK inhibit: blocks S. pneumoniae mevalonate kinase. purified MK, PK/LDH-coupled NADH absorbance 340 nm. inhibition, % at 10 µM. 0.48% of 65,000 active;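 active = ranked among the strongest by inhibition in the single 10 µM screen, a fixed top-ranked set picked for dose follow-up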
The depositor's hits bear a star; i = inactive; . = not tested or not shown; + = active, no number. This is a sample that favours compounds with a hit; in the whole collection about 6.8% have one here.

SMILES	NADH coupling	Spn DPM-DC inh	Abs 340nm	Autofluor 339	PMK inhibit	MK inhibit
CN(C)CCNC(=O)C(C(=O)c1ccc(F)cc1)n1ccccc1=O (configuration not stated)	1.0%	i	1.01	1.16	4.0	0.0
CCNc1nc(SC(C)C(=O)OC)nc(N2CCOCC2)n1 (configuration not stated)	3.0%	i	1.03	1.11	0.0	8.0
CC(C)COc1ccc(-c2nnc(-c3ccncc3)o2)cc1	16.0%	i	1.07	2.43*	18.0	10.0
O=C(NCc1cccnc1)C1CCCN(S(=O)(=O)c2ccccc2)C1 (configuration not stated)	1.0%	i	1.03	1.1	0.0	3.0
CCCCn1cnc2c(cnn2-c2ccc(F)cc2)c1=O	6.0%	i	0.98	1.05	13.0	5.0
O=c1[nH]c(-c2ccncc2)nc2ccccc12	24.0%	+	1.06	1.17	18.0	21.0
COCCNC(=O)CSc1nc2ccccc2c(=O)n1-c1cccc(OC)c1	4.0%	i	1.01	1.07	11.0	0.0
CCOc1ccccc1N1CCN(CC(O)COc2ccc3c(C)cc(=O)oc3c2)CC1 (configuration not stated)	6.0%	i	1.1	1.66	0.0	7.0
O=C1c2ccccc2C(Nc2ccc3nc(-c4cccnc4)[nH]c3c2)N1Cc1ccco1 (configuration not stated)	5.0%	i	1.09	1.57	0.0	4.0
COc1ccc(OC)c(N=c2oc3cc(O)ccc3cc2C(N)=O)c1	7.0%	.	1.05	3.26*	4.0	9.0
COc1cc(=O)n(C)c2cc(N(C)C)ccc12	9.0%	.	1.1	4*	6.0	12.0
Cc1ccc2[nH]c(=O)c(CN(CCN3CCOCC3)C(=O)Nc3ccc(F)cc3)cc2c1	6.0%	i	1.04	1.22	8.0	10.0
Cn1nc(CC(=O)Nc2ncc(Br)s2)c2ccccc2c1=O	8.0%	i	1.04	1.07	25.0*	0.0
CCCOc1ccc(/C(O)=C2/C(=O)C(=O)N(c3cc(C)on3)C2c2ccc(C(=O)OC)cc2)cc1 (configuration not stated)	7.0%	i	1.14	1.06	14.0	7.0
CCn1nc(NC(=O)c2ccncc2)c2cc3ccccc3nc21	3.0%	i	1.04	1.19	0.0	8.0
COc1ccc(-c2cc(=O)oc3c(C)c(O)c(CN(C)C)cc23)cc1	12.0%	i	1.15	2.39*	5.0	8.0
N=c1c(S(=O)(=O)c2ccc(Cl)cc2)cc2c(=O)n3ccccc3nc2n1CCN1CCOCC1	0.0%	.	1.04	4.96*	0.0	.
CCOc1ccc2nc(NCCCNS(=O)(=O)c3ccccc3)c(C#N)cc2c1	10.0%	i	1.06	2.32*	10.0	4.0
O=C(c1cncc(Br)c1)N1CCN(c2ccc(N3CCOCC3)nn2)CC1	11.0%	.	1.04	2.15*	11.0	10.0
COc1ccc(OCCC(=O)Nc2cc(C)on2)cc1	10.0%	i	1.07	1.11	14.0	15.0
CC1(C)CC(=O)C2=C(C1)N(Cc1ccco1)C(=O)C2(O)C(F)(F)F (configuration not stated)	6.0%	i	1.03	1.05	6.0	11.0
COc1ccccc1-c1nnc(NC(=O)c2ccc(S(=O)(=O)N(C)Cc3ccccc3)cc2)o1	5.0%	.	1.01	2.96*	10.0	6.0
O=C(OCc1nc2ccccc2c(=O)[nH]1)c1cccs1	2.0%	i	1.02	1.17	0.0	0.0
COc1ccccc1CN1C(=O)C2CC=CCC2C1=O (configuration not stated)	5.0%	i	1.01	1.12	16.0	0.0
COc1cc(-c2ccc(NC(=O)CN3CCCCC3)c(OC)c2)ccc1NC(=O)CN1CCCCC1	11.0%	i	1.02	1.11	13.0	9.0
SMILES	NADH coupling	Spn DPM-DC inh	Abs 340nm	Autofluor 339	PMK inhibit	MK inhibit
COc1ccc(C(=O)NCCn2ccc3ccccc32)cc1	3.0%	i	0.99	1.03	9.0	9.0
Cc1c(C(=O)Nc2ccc(F)cc2)oc2ccc(S(=O)(=O)N3CCCC3)cc12	7.0%	i	1.04	1.08	12.0	7.0
O=C1c2ccccc2NC(c2ccncc2)N1c1ccccn1 (configuration not stated)	0.0%	.	1.05	2.15*	0.0	0.0
COc1ccccc1NC(=O)Cn1nnc(-c2ccccc2NC(=O)c2cccs2)n1	12.0%	i	1.01	1.54	15.0	21.0
Cc1ccc(NC(=O)C(C)N2C(=O)c3ccccc3C2=O)cc1 (configuration not stated)	6.0%	i	1.01	1.06	11.0	8.0
CC1(C)Cc2nc3sc4c(SCC(=O)NCc5ccco5)ncnc4c3cc2CO1	0.0%	i	1.1	1.14	1.0	0.0
COc1ccc(C(=O)Nc2ccccc2C(=O)NC(C(=O)NCc2ccco2)C(C)C)cc1 (configuration not stated)	16.0%	i	1.04	1.7	28.0*	10.0
COc1cc(OC)cc(-c2nc(-c3cc4cc(C)ccc4nc3OC)no2)c1	7.0%	i	1.09	2.6*	10.0	4.0
Cc1cc(C(=O)OCCO)c(C#N)c(N)n1	2.0%	.	1.01	2.93*	5.0	6.0
CN1/C(=C\C(=O)C(F)F)C(C)(C)c2ccccc21	5.0%	i	1.03	1.14	0.0	32.0
CCc1ccc(-c2cn3nc(C)c(C)nc3n2)cc1	4.0%	.	1.07	2.32*	0.0	8.0
Cn1c(-c2ccc(CN3CCCCC3)o2)nc2ccccc21	3.0%	i	1.1	2.15*	2.0	0.0
CC(C)c1[nH]nc2c1C(Cc1ccccc1)C(C#N)=C(N)O2 (configuration not stated)	6.0%	i	0.98	1.05	15.0	0.0
COc1ccc(OC)c(C2=NO[C@@H]3C(=O)N(c4cc(Cl)ccc4OC)C(=O)[C@H]23)c1	11.0%	i	1.05	2.02*	14.0	7.0
O=C1CC(Cc2ccccc2)C(=O)N1Cc1ccco1 (configuration not stated)	1.0%	i	1.01	1.09	0.0	4.0
O=C1c2oc3ccccc3c(=O)c2C(c2ccc(Br)cc2)N1c1ncccn1 (configuration not stated)	4.0%	i	1.03	1.15	4.0	7.0
O=C(Nc1nnc(-c2ccncc2)s1)C1CCCO1 (configuration not stated)	3.0%	.	1.15	3.69*	0.0	6.0
Cc1c(NC(=O)C(C)OC(=O)CC2Sc3ccccc3NC2=O)c(=O)n(-c2ccccc2)n1C (configuration not stated)	1.0%	i	1.01	1.07	0.0	4.0
Cc1cccc(S(=O)(=O)C(C#N)c2nc3ccccc3nc2N2CCCC2)c1 (configuration not stated)	6.0%	.	1.09	3.89*	12.0	0.0
CC1(C)CC(NC(=O)C23CCC(C)(C(=O)C2)C3(C)C)CC(C)(C)N1 (configuration not stated)	4.0%	i	1.01	1.07	11.0	1.0
C=CCn1c(SCc2nc3ccccc3c(=O)[nH]2)nnc1-c1cc2cc(Cl)ccc2o1	11.0%	i	1.08	2.08*	10.0	10.0
CC(C)OCCCNC(=O)CN1C(=O)CC(C)(C)S(=O)(=O)c2ccccc21	17.0%	i	1.02	0.94	0.0	44.0*
CCc1c(C)c2cc(Cl)c(O)c(CN(C)C)c2oc1=O	7.0%	.	1.21	3.68*	1.0	12.0
O=C1CSc2ccc(C(=O)N3CCN(c4ccccn4)CC3)cc2N1	4.0%	i	1.01	1.14	10.0	2.0
Cc1cc(NCc2ccccc2)nc(-c2ccccc2O)n1	9.0%	.	1.09	2.19*	9.0	9.0
